# Laboratory results published in PubChem BioAssay AID463187 (University of Pittsburgh Molecular Library Screening Center, 2010).
# Hit rate of the full screen: of about 220,000 compounds, about 1,500 (0.68%) were called active. The sample holds actives, similar compounds and a random draw of the others, so the mix is not that of the screen.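 How the source made its calls: active means Hck-Nef kinase inhibition above about 50% (limit read from the data); inactive means inhibition below that limit.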
# Molecular target: Tyrosine-protein kinase HCK (Homo sapiens) (UniProt P08631)
# Assay: inhibitors of Nef-activated human Hck kinase, primary screen, biochemical, Z-Lyte FRET, 384-well, Hck-YEEI (AID 463187);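 further: 0% = DMSO with Hck plus Nef and 100% = Hck alone without Nef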
# Settings: Recombinant Hck-YEEI plus Nef, Z-Lyte FRET kinase assay; at 20 µM; active compounds read high
# Tyrosine-protein kinase HCK (Homo sapiens), sequence (P08631 whole entry, looked up): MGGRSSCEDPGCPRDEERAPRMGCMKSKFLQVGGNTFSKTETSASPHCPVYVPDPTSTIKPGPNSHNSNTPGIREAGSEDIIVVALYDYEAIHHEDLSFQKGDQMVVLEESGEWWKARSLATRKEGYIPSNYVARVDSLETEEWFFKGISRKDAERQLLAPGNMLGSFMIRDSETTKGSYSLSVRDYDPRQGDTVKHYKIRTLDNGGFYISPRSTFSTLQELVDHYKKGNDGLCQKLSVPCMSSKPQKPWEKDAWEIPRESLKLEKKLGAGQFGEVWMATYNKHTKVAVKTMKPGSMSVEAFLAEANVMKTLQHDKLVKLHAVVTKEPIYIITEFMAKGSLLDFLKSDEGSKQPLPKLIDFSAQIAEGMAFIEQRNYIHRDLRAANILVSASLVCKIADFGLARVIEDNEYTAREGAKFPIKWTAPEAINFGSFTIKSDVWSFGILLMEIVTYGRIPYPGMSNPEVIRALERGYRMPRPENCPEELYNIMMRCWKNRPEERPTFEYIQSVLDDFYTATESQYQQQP
row,SMILES,inhibition
1,COc1cccc(Nc2nnc(SCC(=O)N3CC(=O)Nc4ccccc43)s2)c1,36.9% (inactive)
2,O=C(NCc1ccccc1)C1CCCN(c2nc3ccsc3c(=O)s2)C1 (stereo not drawn),63.7% (active)
3,CCOC(=O)CSc1nc2ccc(C)cc2[nH]1,10.3% (inactive)
4,O=C(/C=C/c1ccc(F)cc1)Nc1cccc(S(=O)(=O)Nc2cccc(C(F)(F)F)c2)c1,2.87% (inactive)
5,Cc1cccn2c(=O)c3cc(C#N)c(=NC(=O)c4cccnc4)n(CC4CCCO4)c3nc12 (stereo not drawn),35.1% (inactive)
6,CC(C)(C)NC(=O)COC(=O)c1cc(Br)ccc1Cl,-0.533% (inactive)
7,Cc1cnc(C(=O)N2CCCC(C(=O)c3ccc(C(F)(F)F)cc3)C2)cn1 (stereo not drawn),17.7% (inactive)
8,CCN(CC)c1ccc2cc(C(=O)O)c(=O)oc2c1,179% (active)
9,Cc1cccc(-n2c(SCC(N)=O)nc3c(c2=O)C2(CCCCC2)Cc2ccccc2-3)c1,6.81% (inactive)
10,Cc1nc2nc(SCC(=O)c3ccccc3)[nH]c2cc1Br,16.2% (inactive)
11,Cc1cccn2c(=O)c3cc(C#N)c(=O)n(CCCN4CCOCC4)c3nc12,178% (active)
12,Cc1ccc2nc(S(=O)(=O)O)[nH]c2c1,-5.86% (inactive)
13,CCN(CC)c1ccc2oc(=O)c(C)nc2c1,-14.5% (inactive)
14,COCC(C)NC(=O)COc1nncc2ccccc12 (stereo not drawn),21.5% (inactive)
15,O=[N+]([O-])C(=c1ccc2c(c1)N1C3=C(CCCC3)CC3CCCCC31N=2)[N+](=O)[O-] (stereo not drawn),73% (active)
16,Cc1ccc(CN(C(=O)c2sc3ccccc3c2Cl)C2CCS(=O)(=O)C2)cc1 (stereo not drawn),3.1% (inactive)
17,CCc1nnc(NC(=O)/C=C/c2ccc(C)o2)s1,2.58% (inactive)
18,OC(c1nnc(-c2ccccc2)o1)c1cccs1 (stereo not drawn),52.9% (active)
19,OCCCNc1nccc(-c2cc(Nc3cccc(Cl)c3)ncn2)n1,17.4% (inactive)
20,CC1=CC(C)(C)NC(=S)N1c1ccccc1,-1.08% (inactive)

row,SMILES,inhibition
1,O=C(O)Cc1sc(-c2ccccc2)nc1-c1cccs1,-10.1% (inactive)
2,CCN(CC)c1ccc2cc(C(N)=O)/c(=N\NC(=O)c3ccncc3)oc2c1,-3.77% (inactive)
3,Brc1ccc(C2=CC(c3ccco3)n3ncnc3N2)cc1 (stereo not drawn),-4.23% (inactive)
4,N#C/C(=C/c1ccc(N2CCOCC2)o1)C(=O)N1CCOCC1,1.17% (inactive)
5,O=C(N/N=C/c1coc2ccccc2c1=O)c1cc2ccccc2o1,49.1% (inactive)
6,O=C(Nc1ccc(Cl)cc1)Nc1ccc(Oc2cccnc2)nc1,-9.14% (inactive)
7,O=C(COC(=O)c1ccccc1C(=O)N1CCN(c2ccccc2)CC1)NCc1ccccc1,-5.15% (inactive)
8,Cc1cc(C)c2c(n1)nn1c(N3CCOCC3)cc(C)nc21,58.8% (active)
9,CSCC[C@H](NC(=O)CCCn1nnc2ccccc2c1=O)C(=O)O,4.6% (inactive)
10,COc1cccc(CNC(=O)CCC2CCCN(Cc3ccc(OC(F)F)cc3)C2)c1 (stereo not drawn),52.7% (active)
11,COc1ccc(Cl)cc1C(=O)NCc1cn(C)nc1C,0.825% (inactive)
12,CCOc1ccccc1NC(=O)c1cc(S(=O)(=O)N2CCC3(CC2)OCCO3)ccc1F,2.23% (inactive)
13,COc1cccc(C(=O)c2cc3ccc(O)cc3oc2=O)c1,63.1% (active)
14,C=C(C)COc1ccc(-c2n[nH]c(C)c2-c2ccccc2OC)c(O)c1,12.1% (inactive)
15,CCOc1ccc(-c2nc(N)ncc2-c2ccccc2OC)c(O)c1,75.3% (active)
16,C=CCSc1nc(Cc2ccc(Cl)cc2)nc2ccccc12,-0.392% (inactive)
17,Oc1c(Cl)cc(Cl)c(Cl)c1Cc1c(O)c(Cl)cc(Cl)c1Cl,58.4% (active)
18,CCOC(=O)COc1cc(O)c2c(=O)cc(-c3ccccc3)oc2c1,20.1% (inactive)
19,Cc1cc(CNC(=O)c2cccc([N+](=O)[O-])c2)c2ccccc2n1,20.7% (inactive)
20,COc1ccc(NC(=O)COc2ccc(C(=O)OCC(=O)N(C)C3CCS(=O)(=O)C3)cc2OC)cc1 (stereo not drawn),-34.5% (inactive)

row,SMILES,inhibition
1,Cc1ccc2nc(-c3ccccn3)cc(C(=O)Nc3ccc4c(c3)OCO4)c2c1,-2.84% (inactive)
2,CCn1c(SCC(=O)Nc2ccc(S(=O)(=O)Nc3onc(C)c3C)cc2)nnc1-c1ccccc1,0.636% (inactive)
3,Cc1c(NC(=O)/C=C/C(=O)O)cccc1[N+](=O)[O-],0.166% (inactive)
4,COc1cccc(C(=O)N2CCCC(CCC(=O)NCc3ccc(F)c(F)c3)C2)c1 (stereo not drawn),18.6% (inactive)
5,O=[N+]([O-])c1ccc(F)cc1Oc1nc(-c2cccnc2)nc2ccccc12,13.2% (inactive)
6,Cc1ccc(-c2nn(-c3ccccc3)cc2/C=C/C(=O)Nc2cccc(S(N)(=O)=O)c2)cc1,14.1% (inactive)
7,Cc1c(-c2cccc(Cl)c2)nc2ccccc2c1C(=O)OCC(=O)N(C)C1CCS(=O)(=O)C1 (stereo not drawn),-3.32% (inactive)
8,O=S(=O)(Cc1ccccc1)c1nc2ccccc2n1Cc1ccccn1,5.67% (inactive)
9,CC(=O)Nc1ccc(SCC(=O)Nc2ccccc2Oc2ccccc2)cc1,0.985% (inactive)
10,O=C(NCc1csc(-c2cccs2)n1)C1CC1,-1.15% (inactive)
11,COc1ccc(C2=NN(C(=O)CCC(=O)O)C(c3cccs3)C2)cc1OC (stereo not drawn),19.1% (inactive)
12,CCOc1cccc(/C=N/N2C(=O)CSC2=S)c1O,-22.8% (inactive)
13,CCOc1ccc(N2C(=O)Nc3ccccc3C2(O)C(=O)NCc2ccco2)cc1 (stereo not drawn),20.7% (inactive)
14,O=C1c2ccccc2NC(c2ccccc2O)N1NS(=O)(=O)c1ccccc1 (stereo not drawn),24.7% (inactive)
15,O=C(OCC1O[C@@H](OC(=O)c2cc(O)c(O)c(O)c2)[C@@H](OC(=O)c2cc(O)c(O)c(O)c2)[C@@H](OC(=O)c2cc(O)c(O)c(O)c2)[C@@H]1OC(=O)c1cc(O)c(O)c(O)c1)c1cc(O)c(O)c(O)c1 (stereo partly drawn),97.6% (active)
16,Cc1cccn2c(=O)c3cc(C(=O)N4COCC4(C)C)n(C)c3nc12,11.2% (inactive)
17,COc1cc(N=Cc2c(O)[nH]c3ccccc23)cc(OC)c1OC,34.4% (inactive)
18,CCOc1ccccc1C1C(C(=O)OC)=CN(C)C=C1C(=O)OC,71.8% (active)
